Cycloheximide cs = affects cycloheximide protein synthesis inhibition readout, counter-screen; max response, %; 300,000 tested, 12% active; cell reporter, cycloheximide protein synthesis inhibition counterscreen; in the data active = max response mostly above about 13%, no sharp cut-off; inactive = mostly below about 14%; note: read at 38.3 µM for the half of the compounds with a filed dose; 0% is about no effect
Tb PYK inh = T. brucei pyruvate kinase inhibition. Q57TT1. TbPYK enzyme, Kinase-Glo Plus ATP luminescence, 45 min. Potency, µM (series often up to 76.8 µM), inactives show at the highest dose activity, negative = inhibition, most hits filed as inhibitors. 410,000 tested, 0.12% active; note: potency is the fitted concentration of half-maximal effect; % is set by controls: 0 for no effect and ±100 for the full control effect; nearly all actives have a fitted effect of over 50% in size
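Activity of T. brucei pyruvate kinase was followed by Kinase-Glo Plus luminescence after the enzyme reacted 45 min at room temperature with 130 uM ADP (final) and substrate. Test compounds were added before ADP at multiple concentrations.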
LmPK inh = LmPK (Leishmania mexicana) enzyme inhibition. 290,000 tested, 0.37% active. AID 1721. Potency, µM (titrated, usually from 57.5 µM), without a hit: top-dose activity change, negative = inhibition, actives largely listed as inhibitors. purified LmPK, Kinase-Glo ATP luminescence, 1 h. Q27686; note: potency is the fitted concentration of half-maximal effect; % is set by controls: 0 for no effect and ±100 for the full control effect
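ATP generated from ADP (0.1 mM) and PEP (0.5 mM) by 0.1 nM LmPK over 1 h at room temperature (pH 7.2 imidazole buffer) was detected by coupled luciferase luminescence. Values were normalized to uninhibited and no-enzyme wells.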
Sm TGR inh = blocks Schistosoma mansoni thioredoxin glutathione reductase. Q962Y6. purified TGR, DTNB reduction, TNB absorbance 405 nm. Potency, µM (series often up to 114 µM), inactives show at the highest dose activity change, negative = inhibition, actives largely listed as inhibitors. 360,000 tested, 3% active. AID 485364; note: potency is the fitted concentration of half-maximal effect; % is set by controls: 0 for no effect and ±100 for the full control effect; nearly all actives have a fitted effect of over 60% in size
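Kinetic colorimetric format: TGR-catalysed, NADPH-driven DTNB reduction monitored via TNB absorbance. Enzyme dispensed at 20 nM; compound exposure 15 min at room temperature before reaction start.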
FBPA Giardia inh = inhibitors of Giardia lamblia fructose-1,6-bisphosphate aldolase; AID 2451; Potency, µM (top dose mostly 59.6 µM), for the others: top-dose activity, negative = inhibition, actives largely listed as inhibitors; A8B2U2; purified Giardia FBPA; 290,000 tested, 0.71% active; note: potency is the fitted concentration of half-maximal effect; % is set by controls: 0 for no effect and ±100 for the full control effect; nearly all actives have a fitted effect of over 55% in size
Target sequence (A8B2U2 whole entry, looked up): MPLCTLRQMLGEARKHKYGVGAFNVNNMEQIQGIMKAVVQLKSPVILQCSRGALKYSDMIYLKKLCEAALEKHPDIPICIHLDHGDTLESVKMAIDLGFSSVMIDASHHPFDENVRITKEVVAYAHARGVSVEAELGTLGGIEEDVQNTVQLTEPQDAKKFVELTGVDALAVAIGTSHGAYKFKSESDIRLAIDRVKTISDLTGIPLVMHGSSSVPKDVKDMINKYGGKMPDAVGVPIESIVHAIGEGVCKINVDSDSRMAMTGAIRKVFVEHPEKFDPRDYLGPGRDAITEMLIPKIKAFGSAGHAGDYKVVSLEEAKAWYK
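Giardia FBPA (40 nM reagent) was preincubated 10 min at RT with compound (up to 57.5 uM final), then substrate plus GAPDH/TPI/NAD/arsenate coupling system with diaphorase/resazurin was added; resorufin fluorescence (525/598 nm) was read after 20 min.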
Shiga inhibitor = inhibitors of Shiga toxin in Vero cells. Vero cells, Shiga toxin protein synthesis inhibition reporter. inhibition, % at 38.7 µM. 290,000 tested, 9.2% active. AID 2315; in the data active = inhibition mostly above about 28%, no sharp cut-off; inactive = mostly below about 43%; note: 0% is about no effect
Numbers without * were called inactive; ? = inconclusive; · = no result shown; + = active, no number; ! = a repeat was not active; [ ] = dose if it differs, or a comment. The entries come from a sample that favours hits as a whole. Unless noted, calls come from the whole dose curve; as a rule, active = well fitted curve in the direction sought with a large enough effect; inconclusive = small, poorly fitted or top-dose-only effect, or another doubt; inactive = no such curve, though single readings can be large; an effect the other way counts as inactive or inconclusive.

SMILES	Cycloheximide cs	Tb PYK inh	LmPK inh	Sm TGR inh	FBPA Giardia inh	Shiga inhibitor
O=C(/C=C/c1ccco1)N(Cc1ccccc1)C1CCS(=O)(=O)C1 (stereo not drawn)	-2.7	0.5%	1.0%	3.16µM*	-1.0%	23.1
COC(=O)c1cccc(-c2ccc(/C=N/N3C(=O)C4C5C=CC(C6CC56)C4C3=O)o2)c1 (stereo not drawn)	8.8	-2.1%	-0.9%	·	5.7%	25.5
COc1ccccc1C/C(N)=N/OC(=O)c1ccc2c(c1)OCO2	44.3*	-6.4%	-0.3%	0.0%	-1.9%	104.5*
CCOc1ccc(C(=O)Nc2cc(-c3ccccc3)no2)cc1	·	1.0%	·	4.6%	·	·
O=C(Cc1cccc2ccccc12)Nc1ccc(-c2cc3ccccc3oc2=O)cc1	-6.2	0.8%	-2.7%	-2.7%	-2.6%	2.5
Cc1c(NC(=O)Nc2ccc(Br)cc2F)sc2nc3n(c(=O)c12)CCC(C)CC3 (stereo not drawn)	·	0.0%	·	-1.4%	·	·
COc1ccc(C(=O)CSc2nnc(-c3cc4ccccc4cc3O)n2Cc2ccco2)cc1	6.7	1.7%	3.0%	?	12.2%	7.1
O=C(COCc1cc(-c2ccco2)on1)Nc1cccc(O)c1	·	-2.2%[15.4 µM]	·	2.6%	·	·
COc1cc(NC(=O)c2ccc3c(c2)OCCO3)ccc1NC(=O)c1ccccc1Cl	-6.7	2.0%	-5.9%	-18.3%	·	-19.5
O=C(NCCc1c[nH]c2ccccc12)c1ccccc1O	38.5*	·	·	·	-8.9%	29.5*
COc1ccc(OCC(=O)Nc2c3c(nn2-c2ccccc2)CS(=O)(=O)C3)cc1	-1.7	-4.6%	1.2%	-8.9%	·	-7.7
CCOc1ccccc1CNC(=O)c1oc2c(c1C)-c1[nH]ncc1CC2	·	6.2%	·	-0.8%	·	·
CC(C)CCNC(=O)Nc1ccc2c(c1)N(Cc1ccccc1)C(=O)c1ccccc1S2	·	1.0%	·	1.1%	·	·
COc1ccc(-n2c(=S)[nH]c3c(oc4ccccc43)c2=O)cc1	11.6	-25.2%	-2.3%	-7.1%	8.2%	13.9
Cc1ccc(NC(=O)C2CCCN2S(=O)(=O)c2ccc3nc(-c4ccccc4)[nH]c3c2)cc1F (stereo not drawn)	·	5.9%	·	-1.3%	·	·
COc1ccc(NC(=O)Cn2c(=O)cc(C)c3c(C)nn(C)c32)cc1	·	-5.1%	·	17.4%	·	·
COc1ccc2ccccc2c1/C=N/Nc1ccc(Cl)c(C(=O)O)c1	15.4	-15.0%	14.4%	?	?	56.0*
COc1cc(CCC(C)=O)ccc1OC(=O)c1c(F)cccc1Cl	38.9*	1.6%	4.2%	14.1%	-1.3%	87.7*
O=C([C@H]1O[C@@H](n2ccc(=O)[nH]c2=O)[C@H](O)[C@@H]1O)N1CCN(c2ccc(Cl)cn2)CC1	·	1.7%	·	·	·	·
O=S(=O)(Nc1nc2ccccc2nc1Nc1cccc(S(=O)(=O)N2CCCCC2)c1)c1ccccc1	-3.6	1.7%	1.5%	1.7%	8.6%	-5.4
O=c1/c(=C/c2ccc([N+](=O)[O-])cc2)sc2n1CCCN=2	35.4*	-12.4%	-8.4%	3.4%	-7.7%	45.7*
COc1ccc(-c2csc(NC(=O)c3c(C)noc3C)n2)cc1	·	0.9%	·	-3.2%	·	·
CCn1cnc2cc(NC(=O)c3ccc(C)cc3)ccc21	44.4*	-1.8%	-9.3%	-0.9%	?	49.4*
COc1cc(C(=O)Oc2ccccc2/C=N/NC(=O)c2ccc(Cl)cc2Cl)cc(OC)c1OC	23.1*	-8.4%	5.3%	-3.6%	-7.0%	25.7*
COC(=O)c1ccc(CN(C)S(=O)(=O)c2cccs2)cc1	55.8*	-2.2%	6.7%	-12.0%	2.8%	76.0*
SMILES	Cycloheximide cs	Tb PYK inh	LmPK inh	Sm TGR inh	FBPA Giardia inh	Shiga inhibitor
CCC(=O)N1CCc2cc(Br)cc(S(=O)(=O)NCCc3ccccc3Cl)c21	·	-2.8%	·	13.5%	·	·
CCOC(=O)c1cc2c(C)n(-c3ccc(OCC)cc3)c(C)c2ccc1=O	16.0*	0.7%	6.0%	?	-16.9%	43.2
COc1cccc2oc(SC)cc(=O)c12	30.2	·	·	·	-10.2%[136 µM]	+
Cc1nc(-c2ccc(NC(=O)c3ccccc3C)cc2)cs1	31.1*	-4.1%	?	-0.1%	-7.7%	61.2*
CC(=NCCN1CCCCC1)c1c(O)[nH]c(=O)[nH]c1=O	20.5	-5.4%	-0.2%	?	-6.3%	87.1*
N#C/C(=C\c1ccc(O)c(O)c1)C(=O)NCCCNC(=O)/C(C#N)=C/c1ccc(O)c(O)c1	·	·	·	·	-29.4%	·
O=C(Nc1cccc(NC(=O)c2cccs2)c1)c1ccco1	1.7	5.2%	-8.1%	2.1%	0.4%	3.1
O=C(Nc1ccc2nc(-c3ccccc3)[nH]c2c1)c1cccs1	32.0*	-1.4%	3.4%	0.0%	-16.6%	38.8
O=C(/C=C/c1ccc(Cl)cc1)NC1CCS(=O)(=O)C1 (stereo not drawn)	-1.6	5.4%	-6.9%	7.0%	-0.7%	12.0
Cc1cc(NC(=O)CN2C(=O)N(C)C3(CCCCC3)C2=O)ccc1Br	·	3.0%	·	4.0%	·	·
CC(C)(C)OC(=O)N/N=C\c1ccc[nH]1	41.2*	0.3%	-16.7%	-16.7%	?	57.7*
CCC1Oc2ccccc2N(CC(=O)Nc2ccc3c(c2)OCCO3)C1=O (stereo not drawn)	17.2*	6.7%	1.7%	1.3%	0.1%	93.9*
Cc1cccc(C)c1NC(=O)CSc1ncc2c(n1)-c1ccc(Cl)cc1N(Cc1ccccc1)S2(=O)=O	·	6.8%	·	5.3%	·	·
CC(=O)Nc1ccc(N2C(=O)CC(N3CCSCC3)C2=O)cc1 (stereo not drawn)	-2.2	0.9%	5.1%	·	3.5%	16.1
CCN(CC)C(=N)/C(C#N)=N/Nc1ccc(C)cc1	43.9*	0.3%	-2.9%	0.0%	-23.5%	86.8*
C[C@H](NC(=O)C1CC(=O)N(c2ccc3c(c2)OCO3)C1)C(=O)NC1CCCCC1 (stereo partly drawn)	-2.4	-29.0%	-5.7%	-21.1%	4.4%	-4.7
O=C(CN1CCCC1)N1c2ccccc2C=Cc2ccccc21	-1.6	2.1%	-9.4%	-1.3%[57.1 µM]	-4.8%	13.7
C/C(=N/N1CCN(Cc2cccc3ccccc23)CC1)c1ccco1	10.9	-3.3%	-14.9%	-19.0%	8.0%	17.0*
N#Cc1ccc(-c2c(-c3ccccc3)ncc3cc(F)ccc23)cc1	·	1.7%	·	-19.6%	·	·
c1ccc(CCNc2ncnc3sccc23)nc1	35.1*	-7.9%	-24.6%	-2.8%	-0.4%	73.0*
O=C1CC(N2CCC(c3nc4ccccc4o3)CC2)C(=O)N1 (stereo not drawn)	0.5	-1.2%	-5.1%	35.5µM*	3.1%	-5.3
COc1cccc(OCCSc2nc(N)cc(N)n2)c1	38.1*	0.6%	-16.6%	-3.0%	-5.0%	80.6
CCn1nc(-c2ccccc2)c(-c2ccccc2)c(C(=O)Nc2nc(C)c(C(=O)N(C)C)s2)c1=O	·	2.9%	·	0.7%	·	·
COCCCNCCCOc1ccc(Cl)cc1Br	1.0	·	0.4%	7.2%	-17.8%	-10.9
COc1ccc2c(c1)oc(=O)c1cc(OC)ccc12	25.8*	-8.8%	-11.6%	-12.9%	-0.4%	52.2*
Cn1/c(=N\NC(=O)C2CCCCC2)sc2ccccc21	36.9*	-1.1%	-2.1%	5.0%	0.2%	56.2*
CCCOc1ccc(C(=O)Nc2ccc(CN3CCOCC3)cc2)cc1	6.2	-9.3%	-8.1%	3.0%	2.6%	13.4
COc1ccc(NC(=O)CSc2nnnn2-c2ccc(OC)cc2)cc1	-1.2	4.0%	2.9%	0.0%	2.0%	-40.4

High-throughput results deposited in PubChem by National Center for Advancing Translational Sciences (NCATS).
